# Shiga inhibitor: A qHTS for Small Molecule Inhibitors of Shiga Toxin; 290,000 tested, 9.2% active; inhibition, % at 38.7 µM; Vero cells, Shiga toxin protein synthesis inhibition reporter; in the data active means inhibition mostly above about 28%, no sharp cut-off; inactive means mostly below about 43%; further: 0% is about no effect
# Cycloheximide cs: Cycloheximide Counterscreen for Small Molecule Inhibitors of Shiga Toxin | cell reporter, cycloheximide protein synthesis inhibition counterscreen | max response, % | 300,000 tested, 12% active | AID 2314, 2010; in the data active means max response mostly above about 13%, no sharp cut-off; inactive means mostly below about 14%; further: read at 38.3 µM for the half of the compounds with a filed dose; 0% is about no effect
# LmPK inh: qHTS Assay for Inhibitors of Leishmania Mexicana Pyruvate Kinase (LmPK); Q27686; AID 1721, 2009; 290,000 tested, 0.37% active; purified LmPK, Kinase-Glo ATP luminescence, 1 h; Potency, µM (series often up to 57.5 µM), inactives show at the highest dose activity change, negative = inhibition, usual class: inhibitors; active means well fitted curve in the direction sought with a large enough effect; inconclusive means small, poorly fitted or top-dose-only effect, or another doubt; inactive means no such curve, though single readings can be large; an effect the other way counts as inactive or inconclusive; further: potency means the concentration at half of the fitted maximal effect; on the % scale 0 is the no-effect control and ±100 the full control effect
# Target sequence (Q27686 whole entry, looked up): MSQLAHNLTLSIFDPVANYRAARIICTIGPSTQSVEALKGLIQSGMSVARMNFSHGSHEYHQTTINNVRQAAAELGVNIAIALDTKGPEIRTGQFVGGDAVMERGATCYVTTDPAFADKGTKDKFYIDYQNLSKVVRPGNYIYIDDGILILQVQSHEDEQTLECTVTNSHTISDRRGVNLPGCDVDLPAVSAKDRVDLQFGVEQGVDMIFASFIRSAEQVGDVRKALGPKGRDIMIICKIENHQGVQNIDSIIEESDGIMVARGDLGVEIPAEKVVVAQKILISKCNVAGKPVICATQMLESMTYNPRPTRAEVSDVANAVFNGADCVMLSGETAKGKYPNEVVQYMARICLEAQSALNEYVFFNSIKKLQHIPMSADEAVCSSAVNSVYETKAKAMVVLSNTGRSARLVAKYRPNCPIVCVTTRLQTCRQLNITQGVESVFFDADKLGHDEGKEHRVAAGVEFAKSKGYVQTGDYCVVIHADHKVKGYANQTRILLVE
#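 ATP generated from ADP (0.1 mM) and PEP (0.5 mM) by 0.1 nM LmPK over 1 h at room temperature (pH 7.2 imidazole buffer) was detected by coupled luciferase luminescence. Values were normalized to uninhibited and no-enzyme wells.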
# SARS PLpro yeast: qHTS of Yeast-based Assay for SARS-CoV PLP. S. cerevisiae expressing SARS-CoV PLpro, growth rescue. Potency, µM (highest dose often 32.9 µM), without a hit: at the highest dose activity, positive = growth rescue, most hits filed as activators. 330,000 tested, 0.19% active; further: potency means the concentration at half of the fitted maximal effect; 0% is about no effect; nearly all actives have a fitted effect of over 55% in size
# TbPYK inhibitor: qHTS of Trypanosoma Brucei Inhibitors; 410,000 tested, 0.12% active; pyruvate kinase (Trypanosoma brucei), Q57TT1; TbPYK enzyme, Kinase-Glo Plus ATP luminescence, 45 min; Potency, µM (top dose mostly 76.8 µM), without a hit: at the highest dose activity, negative = inhibition, actives largely listed as inhibitors; active means well fitted curve in the direction sought with a large enough effect; inconclusive means small, poorly fitted or top-dose-only effect, or another doubt; inactive means no such curve, though single readings can be large; an effect the other way counts as inactive or inconclusive; further: potency means the concentration at half of the fitted maximal effect; on the % scale 0 is the no-effect control and ±100 the full control effect; nearly all actives have a fitted effect of over 50% in size
#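 Assay buffer: 50 mM TEA pH 7.2, 100 mM KCl, 10 mM MgCl2, 0.05% BSA, 0.01% Tween-20. Pyruvate kinase from T. brucei plus substrate met compound, then ADP (130 uM final). Luminescence was read post 45 min RT.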
# NS1 inh: qHTS Assay for Inhibitors of Influenza NS1 Protein Function; AID 2326, 2010; 270,000 tested, 0.4% active; Potency, µM (highest dose often 46.1 µM), for the others: top-dose activity, positive = more growth; further: potency means the concentration at half of the fitted maximal effect; actives are rising curves; nearly all actives have a fitted effect of over 50% in size
#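 Recovery from NS1-induced slow growth read by OD600 in budding yeast switched to galactose assay medium (pH 6.0, -URA) at 1:100 dilution. Compound 23 nl per well; the matching strain lacking NS1 serves as control.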
# The depositor's hits bear a star; ? = inconclusive; . = not tested or not shown; + = active, no number; [ ] = dose if it differs, or a comment. The sample as a whole holds a higher share of hits than the screen did. Unless noted, the call rests on the fitted dose curve.
SMILES,Shiga inhibitor,Cycloheximide cs,LmPK inh,SARS PLpro yeast,TbPYK inhibitor,NS1 inh
Cc1ccc(C(O)c2ncc(-c3ccccc3)[nH]2)c(C)c1 (centres undefined),.,.,.,.,-0.2%,.
CC(C)CCN1CC(C(=O)NCCC2=CCCCC2)CC1=O (centres undefined),65.8*,21.2*,9.8%,-3.8%,-5.4%,-5.6%
CCCC(=O)Nc1ccc(NCc2ccc(C)s2)cc1,29.3,+,7.6%,-2.7%,-7.7%,-17.5%
Cc1ccc(C(=O)N[C@H](C(=O)Nc2ccc(N3CCOCC3)cc2)C(C)C)cc1,.,.,.,-11.6%,-8.7%,.
N=c1scc(-c2ccccc2)n1/N=C/c1ccco1,71.9*,45.8*,-6.1%,8.7%,-13.1%,25.8%
Cc1ccc(-c2nc(CSCC(=O)NCC3CCCO3)c(C)o2)cc1 (centres undefined),14.7,10.9,-2.2%,0.3%,-4.0%,3.6%
Cc1cc(NC(=O)CSc2nc3cc(Cl)ccc3c(=O)n2C(C)C)no1,.,.,.,-4.0%,4.1%,.
CC(C)(C)c1ccc2c(c1)C(=O)c1ccccc1C2=O,77.3*,32.3*,?,-24.3%,-24.7%,-8.7%
COc1cccc(N2CCN(Cc3nnc(-c4ccc5c(c4)OCO5)o3)CC2)c1,.,.,.,.,3.2%,.
OC(c1ccccc1)C(O)C(c1ccccc1)N1CCCCC1 (centres undefined),.,.,.,.,-0.2%,.
CN1CCc2sc(NC(=O)Cc3ccccc3)c(C(=O)Nc3ccc(Cl)cc3)c2C1,3.5,-3.1,.,.,.,.
CSCC[C@H](NC(=O)[C@H](CC(C)C)NC(=O)[C@@H]1CCCN1C(=O)[C@H](Cc1ccccc1)NC(=O)[C@H](Cc1ccccc1)NC(=O)[C@@H]1CCC(=O)N1)C(N)=O,-3.8,-2.5,.,.,.,.
CC(C)NC(=O)c1noc2cc([N+](=O)[O-])ccc12,103.8*,12.4*,-1.8%,6.9%,1.2%,-2.5%
O=C(Nc1ccc(OCC(F)(F)C(F)F)c(C(F)(F)F)c1)c1ccccc1O,52.1*,20.7*,6.3%,-38.3%,1.1%,-48.2%
O=S(=O)(Cc1cc(-c2ccccc2Cl)no1)c1ccccc1,121.0*,37.5*,0.9%,-1.4%,1.0%,2.4%
CNC(=O)c1ccc(NC(=O)Nc2ccccc2)cc1,49.9*,29.6*,-2.5%,1.9%,-2.4%,6.9%
Cc1ccc(CC(=O)NNC(=O)c2ccncc2)cc1C,.,.,.,-3.4%,?,.
CC(/C=C/c1cccc([N+](=O)[O-])c1)=N\NC(=O)c1ccncc1,14.5,-0.5,-3.3%,-23.0%,-11.5%,-5.1%
O=[N+]([O-])c1ccc2nc(-c3ccc(Cl)cc3)n(OCc3ccccc3)c2c1,96.4*,35.4*,1.8%,-0.2%,7.0%,-79.5%
Cc1nnc(NC(=O)c2nc(S(=O)(=O)Cc3ccccc3C)ncc2Cl)s1,51.5*,43.6*,0.9%,2.9%,0.4%,?
CC(C)OCCCNC(=O)CCCN1C(=O)CCn2nc(-c3cccn3C)cc21,.,.,.,.,0.9%,.
COC(=O)C1(NC(=O)CNC(=O)OCc2ccccc2)CCCC1,.,.,.,.,-4.5%,.
Cc1ccc2c(CC(=O)Nc3ccc(N4CCN(C)CC4)cc3C)coc2c1,47.0,18.2*,-3.4%,-1.3%,-0.7%,7.5%
O=C(Nc1ccccc1)Nc1cccc(Cl)c1Cl,+,37.4*,-0.7%,-62.0%,7.3%,-31.1%
BrC(/C=N/N1CCN(Cc2ccccc2)CC1)=C/c1ccccc1,21.0,7.9,-15.8%,-1.3%,0.0%,-37.0%
SMILES,Shiga inhibitor,Cycloheximide cs,LmPK inh,SARS PLpro yeast,TbPYK inhibitor,NS1 inh
COc1ccc(N2CCN(C(=O)COC(=O)CCc3ccccc3OC)CC2)cc1,.,.,.,.,-5.5%,.
Cc1cc(C)c2c(=O)n(CC(=O)NCCCN3CCOCC3)sc2n1,-4.6,5.2,-16.4%,-24.6%,6.31µM*,2.8%
COc1cccc(-c2nc(CS(=O)(=O)CC(=O)NCCCN3CCOCC3)c(C)o2)c1,-9.4,-3.3,-3.5%,3.2%,-4.1%,3.1%
C=C(Br)CN1[C@@H](Cc2ccccc2)[C@H](O)[C@@]23C=C[C@@H](C[C@@H]2S1(=O)=O)O3,.,.,.,-7.5%,-19.2%,.
Cc1nn(CC(=O)NCCC2=CCCCC2)c(C)c1[N+](=O)[O-],.,.,.,3.9%,1.8%,.
CN[C@@H]1[C@H](O[C@@H]2O[C@H](C)[C@@](O)(CO)[C@H]2O[C@H]2[C@H](O)[C@H](O)[C@H](N=C(N)N)[C@@H](O)[C@@H]2N=C(N)N)O[C@@H](CO)[C@H](O)[C@H]1O,-16.9,13.3,.,.,.,.
Cc1ccc(NC(=O)CSc2nnc(-c3cccs3)o2)cc1S(=O)(=O)N(C)C,117.0*,26.6*,1.1%,0.6%,.,1.9%
Cc1ccc(N=Nc2ccc(N)cc2C)c(S(N)(=O)=O)c1,93.9*,65.0*,-0.2%,-1.3%,0.0%,0.7%
CCCCc1c(C)nc2nc(SCc3ccc(Cl)cc3)[nH]n2c1=O,7.2,-3.7,13.6%,3.6%,2.4%,-6.3%
O=C(CCSCc1cccc(Cl)c1)NCCC1=CCCCC1,-7.1,-2.6,0.1%,-30.3%,-1.4%,-20.4%
CC(/C=N/NC(=O)c1ccco1)=C\c1ccccc1,89.2*,24.2*,3.1%[11.5 µM],-12.0%,-6.5%,.
COC(=O)N1N=C(c2ccccc2)CC1(O)C(F)(F)F (centres undefined),105.6*,38.6*,-21.7%,2.8%,-6.1%,-0.2%
Cc1ccc(CSC2=Nc3ccccc3C3=NC(CC(=O)NCc4ccco4)C(=O)N23)cc1 (centres undefined),67.9*,37.6*,2.6%,3.8%,1.0%,12.5%
CC(C)(C)c1ccc(C(=O)N2CCN(C(=O)c3cccs3)CC2)cc1,.,.,.,-7.5%,2.7%,.
N#C/C(=C\c1ccc(OCC(N)=O)cc1)c1ccccc1,88.3*,39.2*,-6.3%,5.8%,-5.1%,-6.8%
COc1ccc(-c2csc(C(O)c3ccccc3)n2)cn1 (centres undefined),.,.,.,.,0.0%,.
CC1CN(C=O)CC(C)N1CCN1C(C)CN(C=O)CC1C (centres undefined),.,.,.,.,-2.0%,.
COc1cc(/C=N/OCC(=O)Nc2ccc(OC(F)F)cc2)ccc1OCc1ccccc1,21.9,45.5*,-0.8%,-4.2%,-8.7%,3.8%
COc1ccc(C(=O)Oc2cccc(/C=N/NC(N)=S)c2)cc1,51.0*,16.0*,-2.3%,14.5%,-5.0%,12.1%
CCc1ccc(C(=O)CCC(=O)Nc2ccc(OC)c(S(=O)(=O)N3CCCCC3)c2)cc1,.,.,.,1.6%,2.5%,.
COc1ccc(OCC(=O)c2c[nH]c3ccccc23)cc1,53.7*,45.1*,-0.8%,-1.2%,-18.0%,.
Cc1ccc(-n2nc(CO)c(C(=O)NCc3cccnc3)n2)cc1C,.,.,.,.,0.8%,.
O=C(Nc1cc(Cl)cc(Cl)c1)c1cccnc1,.,-2.5,9.3%,-2.4%,-5.3%,-112.3%
C/C(=N\NC(=O)c1nn(C)cc1Br)c1ccc(NC(=O)c2ccncc2)cc1,105.2*,58.8*,-4.0%,5.3%,-2.8%,5.6%
COc1ccc(C2=NNC(c3cccs3)=Nc3ccc(OC)cc32)cc1,70.4*,30.9*,-0.1%,-31.5%,-2.0%,?
Cc1ccc(N=Nc2cc(C)ccc2O)c(C)c1,77.1*,35.9*,-2.8%,-2.3%,11.0%,3.2%
CCOc1cc(/C=N/NC(=O)c2ccc(O)cc2)ccc1Oc1nc(Cl)ncc1F,5.1,8.8,9.0%,0.1%,-12.9%,.
Cc1cc2[nH]c3c(=O)n(Cc4ccccc4F)ncc3c2s1,2.1,-1.4,.,.,.,.

# Screens from PubChem.
